# Results filed as inconclusive are left out. The source made the active and inactive calls. Rule for the calls, unless noted: active = hit-call score of the fitted dose curve at least 0.9, where 1 is the maximum; inconclusive = response in the unintended direction; inactive = score below 0.9.
# Key:
# [1] = ATG_TCF_b_cat_CIS: Attagene CIS-FACTORIAL HepG2 Assay for human T-Cell-Factor with beta-catenin (TCF/b-cat) (AID 2282965; active = hit-call score of the fitted dose curve at least 0.9, where 1 is the maximum; inactive = score below 0.9); details: HepG2 TCF/beta-catenin cis-reporter transcription, actives raise or lower the signal
# How it was run: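 Endogenous TCF/LEF activity read as reporter transcript level via RT-PCR and capillary electrophoresis fluorescence in transfected HepG2, 24 h exposure; gain or loss of signal fitted against DMSO controls.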
# [2] = ATG_TAL_CIS: Attagene CIS-FACTORIAL HepG2 Assay for human TAL Basal Promoter (AID 2282966; active = hit-call score of the fitted dose curve at least 0.9, where 1 is the maximum; inactive = score below 0.9;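 note: background control endpoint measuring basal TAL promoter reporter mRNA not a specific factor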); details: HepG2 Attagene cis-factorial TAL promoter reporter; actives raise or lower the signal
# How it was run: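 Transiently transfected HepG2 (cis-regulated reporter units), 24 h treatment, mRNA read by fluorescent CE after RT-PCR; bidirectional fit, DMSO baseline.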
# [3] = ATG_TGFb_CIS: Attagene CIS-FACTORIAL HepG2 Assay for human Transforming Growth Factor (TGF) (AID 2282967; active = hit-call score of the fitted dose curve at least 0.9, where 1 is the maximum; inactive = score below 0.9); details: HepG2 Attagene CIS TGFb reporter, mRNA transcription; actives raise or lower the signal
# How it was run: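 Transient MRTU transfection of HepG2 (FuGene 6). Dose 24 h. TriZol RNA, oligo(dT) RT, PCR, 6-FAM primer extension, HpaI cut, CE. Bidirectional fit, DMSO = baseline.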
# [4] = target: X-box-binding protein 1 (Homo sapiens) (UniProt P17861); experiment: ATG_Xbp1_CIS: Attagene CIS-FACTORIAL HepG2 Assay for human X-box Binding Protein 1 (XBP1) (AID 2282972; active = hit-call score of the fitted dose curve at least 0.9, where 1 is the maximum; inactive = score below 0.9); details: HepG2 XBP1 cis-element reporter, Attagene multiplex; actives raise or lower the signal
# Sequence of X-box-binding protein 1 (Homo sapiens) (P17861 whole entry, looked up): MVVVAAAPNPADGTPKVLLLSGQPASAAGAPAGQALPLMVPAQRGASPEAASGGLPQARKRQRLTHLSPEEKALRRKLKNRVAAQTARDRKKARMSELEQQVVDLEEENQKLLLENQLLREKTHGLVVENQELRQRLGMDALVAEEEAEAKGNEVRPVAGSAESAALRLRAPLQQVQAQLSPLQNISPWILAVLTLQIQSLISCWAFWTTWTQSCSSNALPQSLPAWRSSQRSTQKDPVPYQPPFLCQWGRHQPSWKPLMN
# How it was run: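 Reporter transcripts were quantified by RT-PCR with fluorescent primer extension and capillary electrophoresis after 24 h chemical exposure. Cells: transiently transfected HepG2 carrying cis-regulated reporter constructs; data fitted bidirectionally relative to DMSO.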
# [5] = ATG_M_19_TRANS: Attagene TRANS-FACTORIAL HepG2 Assay for M19 Transcription Factor (Internal Marker) (AID 2282974); details: HepG2 Attagene TRANS-FACTORIAL M19 internal marker reporter
# How it was run: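 Gain-of-signal in reporter mRNA, relative to DMSO, was scored from capillary electrophoresis fluorescence. HepG2 cells carried transiently transfected multiple reporter transcription units and were incubated with test chemicals for 24 h.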
# [6] = target: Estrogen-related receptor gamma (Homo sapiens) (UniProt P62508); experiment: ATG_ERRg_TRANS: Attagene TRANS-FACTORIAL HepG2 Assay for human Estrogen-Related Receptor gamma (ERRg) (AID 2282977); details: HepG2 Attagene TRANS reporter, ERRg transactivation;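 note: hits increase reporter signal over DMSO so potencies reflect activators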
# Sequence of Estrogen-related receptor gamma (Homo sapiens) (P62508 whole entry, looked up, the tested form may be a part): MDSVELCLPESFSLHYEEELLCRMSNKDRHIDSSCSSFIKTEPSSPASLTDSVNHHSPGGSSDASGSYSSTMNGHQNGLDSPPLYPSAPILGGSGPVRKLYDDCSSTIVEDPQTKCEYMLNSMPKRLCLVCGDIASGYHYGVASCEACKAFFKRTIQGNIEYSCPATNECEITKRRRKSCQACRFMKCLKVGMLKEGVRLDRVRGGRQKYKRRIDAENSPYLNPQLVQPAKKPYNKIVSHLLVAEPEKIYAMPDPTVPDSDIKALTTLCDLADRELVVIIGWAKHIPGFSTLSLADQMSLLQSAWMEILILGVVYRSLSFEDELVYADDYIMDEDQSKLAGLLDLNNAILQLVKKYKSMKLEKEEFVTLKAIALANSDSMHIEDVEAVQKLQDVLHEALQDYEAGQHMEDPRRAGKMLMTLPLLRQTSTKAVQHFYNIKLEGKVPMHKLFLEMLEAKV
# How it was run: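 Exogenous NR-Gal4 chimera activity was assessed in HepG2 cells bearing transfected GAL4-UAS reporters. After 24 h dosing, total RNA underwent RT-PCR, fluorescent primer extension and HpaI digestion before capillary electrophoresis, with gain of signal scored against DMSO.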
# [7] = target: Transcriptional activator Myb (Homo sapiens) (UniProt P10242); experiment: ATG_Myb_CIS: Attagene CIS-FACTORIAL HepG2 Assay for human Myeloblastosis (Myb) Proto-Oncogene Transcription Factor (AID 2282986; active = hit-call score of the fitted dose curve at least 0.9, where 1 is the maximum; inactive = score below 0.9); details: HepG2 Attagene CIS-FACTORIAL Myb reporter transcription; actives raise or lower the signal
# Sequence of Transcriptional activator Myb (Homo sapiens) (P10242 whole entry, looked up): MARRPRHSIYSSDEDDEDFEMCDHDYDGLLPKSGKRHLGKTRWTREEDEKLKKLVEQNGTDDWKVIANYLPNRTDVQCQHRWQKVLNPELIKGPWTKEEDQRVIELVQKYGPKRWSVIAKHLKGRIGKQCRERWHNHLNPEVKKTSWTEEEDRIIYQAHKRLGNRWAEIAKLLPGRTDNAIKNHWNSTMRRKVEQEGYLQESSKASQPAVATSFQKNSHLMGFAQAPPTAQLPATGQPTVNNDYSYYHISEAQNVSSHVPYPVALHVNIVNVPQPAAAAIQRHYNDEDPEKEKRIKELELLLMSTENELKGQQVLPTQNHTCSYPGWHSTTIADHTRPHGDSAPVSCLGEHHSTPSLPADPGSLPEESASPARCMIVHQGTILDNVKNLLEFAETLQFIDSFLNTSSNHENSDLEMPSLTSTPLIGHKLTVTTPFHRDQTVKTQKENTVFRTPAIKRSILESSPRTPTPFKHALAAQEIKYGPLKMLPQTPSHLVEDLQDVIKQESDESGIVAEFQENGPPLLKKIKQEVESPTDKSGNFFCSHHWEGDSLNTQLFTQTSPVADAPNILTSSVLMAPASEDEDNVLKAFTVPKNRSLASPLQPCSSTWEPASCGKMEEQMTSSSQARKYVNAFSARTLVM
# How it was run: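 Multiplexed cis-reporter system in HepG2: transient transfection, 24 h treatment, mRNA readout by RT-PCR and capillary electrophoresis. Both increases and decreases are scored versus DMSO negative control.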
# [8] = target: Steroid hormone receptor ERR1 (Homo sapiens) (UniProt P11474); experiment: ATG_ERRa_TRANS: Attagene TRANS-FACTORIAL HepG2 Assay for human Estrogen-Related Receptor alpha (ERRa) (AID 2282971); details: HepG2 Attagene TRANS reporter, ERRa transactivation
# How it was run: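 HepG2 cells transiently transfected with multiplexed GAL4-UAS reporter units reading chimeric ERRa-Gal4 activity; 24 h compound exposure. Reporter mRNA measured by RT-PCR, 6-FAM labelling, HpaI digest and capillary electrophoresis; gain of signal fitted versus DMSO baseline.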
# [9] = ATG_GAL4_TRANS: Attagene TRANS-FACTORIAL HepG2 Assay for GAL4 (Internal Marker) (AID 2282976); details: HepG2 Attagene TRANS GAL4 internal marker reporter
# How it was run: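 HepG2 cells transiently transfected with multiplexed GAL4-UAS reporter constructs were dosed for 24 h. Reporter mRNA was measured by RT-PCR, 6-FAM primer extension, HpaI digestion and capillary electrophoresis, and gain of signal was fitted relative to DMSO.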
# [10] = target: Glucocorticoid receptor (Homo sapiens) (UniProt P04150); experiment: ATG_GR_TRANS: Attagene TRANS-FACTORIAL HepG2 Assay for human Glucocorticoid Receptor (GR) (AID 2282978); details: HepG2 Attagene TRANS GR reporter, mRNA transcription;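 note: activators score as hits since higher reporter transcript over DMSO is fitted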
# Sequence of Glucocorticoid receptor (Homo sapiens) (P04150 whole entry, looked up, the tested form may be a part): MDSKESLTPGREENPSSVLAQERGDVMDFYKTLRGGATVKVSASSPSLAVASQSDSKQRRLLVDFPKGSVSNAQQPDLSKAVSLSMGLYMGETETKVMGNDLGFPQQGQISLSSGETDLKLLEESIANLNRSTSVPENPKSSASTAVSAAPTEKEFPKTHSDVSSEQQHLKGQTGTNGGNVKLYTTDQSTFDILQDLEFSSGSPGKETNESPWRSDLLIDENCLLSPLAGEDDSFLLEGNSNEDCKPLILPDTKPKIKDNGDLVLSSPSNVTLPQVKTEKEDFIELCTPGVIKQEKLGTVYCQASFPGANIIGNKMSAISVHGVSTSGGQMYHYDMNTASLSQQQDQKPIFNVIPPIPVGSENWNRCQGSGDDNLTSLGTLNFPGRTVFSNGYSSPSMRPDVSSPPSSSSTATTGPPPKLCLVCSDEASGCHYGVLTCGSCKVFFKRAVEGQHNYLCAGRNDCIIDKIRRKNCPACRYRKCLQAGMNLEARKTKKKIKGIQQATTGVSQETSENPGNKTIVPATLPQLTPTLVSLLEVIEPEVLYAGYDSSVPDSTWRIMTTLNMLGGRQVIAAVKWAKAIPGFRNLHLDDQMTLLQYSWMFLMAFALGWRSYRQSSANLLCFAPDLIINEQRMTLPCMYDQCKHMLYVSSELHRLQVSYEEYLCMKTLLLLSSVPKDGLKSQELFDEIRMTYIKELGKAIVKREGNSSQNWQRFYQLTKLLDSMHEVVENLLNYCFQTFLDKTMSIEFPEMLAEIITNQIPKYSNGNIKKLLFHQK
# How it was run: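 HepG2 transient transfection, multiple reporter units, GAL4-UAS under NR-GAL4 chimera control. 24 h treatment. Reporter mRNA by RT-PCR/CE fluorescence, DMSO as negative control.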
# [11] = target: Oxysterols receptor LXR-alpha (Homo sapiens) (UniProt Q13133); experiment: ATG_LXRa_TRANS: Attagene TRANS-FACTORIAL HepG2 Assay for human Liver X Receptor alpha (LXRa) (AID 2282980); details: HepG2 Attagene TRANS reporter, LXRa transactivation
# Sequence of Oxysterols receptor LXR-alpha (Homo sapiens) (Q13133 whole entry, looked up, the tested form may be a part): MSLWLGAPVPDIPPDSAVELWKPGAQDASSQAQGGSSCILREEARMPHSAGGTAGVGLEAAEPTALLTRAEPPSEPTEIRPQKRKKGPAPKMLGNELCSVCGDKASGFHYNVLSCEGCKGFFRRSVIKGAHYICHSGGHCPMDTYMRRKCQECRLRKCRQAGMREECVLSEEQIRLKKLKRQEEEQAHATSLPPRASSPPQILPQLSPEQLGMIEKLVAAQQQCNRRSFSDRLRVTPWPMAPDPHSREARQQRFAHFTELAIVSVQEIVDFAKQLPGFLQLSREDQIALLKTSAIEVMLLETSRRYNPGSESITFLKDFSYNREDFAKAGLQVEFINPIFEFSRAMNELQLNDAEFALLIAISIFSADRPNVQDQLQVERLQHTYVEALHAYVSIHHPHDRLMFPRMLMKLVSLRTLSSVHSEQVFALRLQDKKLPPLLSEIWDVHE
# How it was run: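 HepG2 cells were transiently transfected with multiplexed reporter units driven by chimeric LXRa–GAL4 fusion proteins, then dosed for 24 h. Reporter mRNA was quantified by RT-PCR, fluorescent labelling and capillary electrophoresis; gain of signal fitted against DMSO baseline.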
# [12] = target: Oxysterols receptor LXR-beta (Homo sapiens) (UniProt P55055); experiment: ATG_LXRb_TRANS: Attagene TRANS-FACTORIAL HepG2 Assay for human Liver X Receptor beta (LXRb) (AID 2282981); details: HepG2 Attagene TRANS GAL4-LXRb reporter, mRNA
# Sequence of Oxysterols receptor LXR-beta (Homo sapiens) (P55055 whole entry, looked up, the tested form may be a part): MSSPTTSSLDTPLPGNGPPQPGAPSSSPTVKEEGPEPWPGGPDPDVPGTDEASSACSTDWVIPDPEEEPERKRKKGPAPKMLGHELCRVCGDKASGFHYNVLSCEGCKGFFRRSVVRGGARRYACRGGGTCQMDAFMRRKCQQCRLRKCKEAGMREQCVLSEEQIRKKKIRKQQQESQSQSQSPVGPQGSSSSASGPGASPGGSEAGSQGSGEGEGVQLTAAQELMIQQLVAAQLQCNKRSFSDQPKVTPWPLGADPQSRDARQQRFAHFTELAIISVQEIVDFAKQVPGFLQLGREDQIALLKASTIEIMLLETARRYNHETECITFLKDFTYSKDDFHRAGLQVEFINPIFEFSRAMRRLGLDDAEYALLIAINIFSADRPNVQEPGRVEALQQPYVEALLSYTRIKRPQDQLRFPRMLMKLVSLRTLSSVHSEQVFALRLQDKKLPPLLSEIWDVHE
# How it was run: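 After 24 h of chemical treatment, transfected HepG2 cells yield total RNA; reporter cDNA is PCR-amplified, FAM-labelled, HpaI-cut and run on capillary electrophoresis. Signal reflects chimeric LXRb-Gal4 activity on GAL4-UAS reporters.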
# [13] = target: Hepatocyte nuclear factor 4-alpha (Homo sapiens) (UniProt P41235); experiment: ATG_HNF4a_TRANS: Attagene TRANS-FACTORIAL HepG2 Assay for human Hepatocyte Nuclear Factor 4 alpha (HNF4a) (AID 2282982); details: HepG2 HNF4a transactivation reporter, mRNA readout
# Sequence of Hepatocyte nuclear factor 4-alpha (Homo sapiens) (P41235 whole entry, looked up): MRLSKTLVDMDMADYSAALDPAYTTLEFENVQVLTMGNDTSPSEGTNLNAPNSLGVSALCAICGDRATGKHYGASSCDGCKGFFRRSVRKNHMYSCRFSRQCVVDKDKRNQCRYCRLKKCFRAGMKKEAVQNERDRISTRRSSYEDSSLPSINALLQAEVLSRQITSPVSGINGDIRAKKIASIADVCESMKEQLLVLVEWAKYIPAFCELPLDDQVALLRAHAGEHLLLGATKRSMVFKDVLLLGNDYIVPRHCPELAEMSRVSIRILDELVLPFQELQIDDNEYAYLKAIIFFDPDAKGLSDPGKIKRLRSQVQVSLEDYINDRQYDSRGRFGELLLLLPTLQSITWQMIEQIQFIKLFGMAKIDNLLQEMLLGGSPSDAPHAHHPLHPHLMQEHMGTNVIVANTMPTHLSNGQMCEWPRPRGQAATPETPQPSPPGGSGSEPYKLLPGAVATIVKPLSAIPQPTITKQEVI
# How it was run: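 Multiplexed reporter assay: transfected HepG2, 24 h exposure, total RNA → oligo(dT) RT → PCR → 6-FAM extension → HpaI digest → CE fluorescence. DMSO = negative control.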
# [14] = ATG_M_06_TRANS: Attagene TRANS-FACTORIAL HepG2 Assay for M06 Transcription Factor (Internal Marker) (AID 2282983); details: HepG2 Attagene TRANS M06 internal marker reporter
# How it was run: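 In this multiplexed HepG2 system, compounds are incubated 24 h with cells carrying GAL4-UAS reporter units. Reporter RNA is amplified and resolved by capillary electrophoresis, and induction is scored against DMSO.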
# [15] = ATG_M_32_TRANS: Attagene TRANS-FACTORIAL HepG2 Assay for M32 Transcription Factor (Internal Marker) (AID 2282984); details: HepG2 Attagene TRANS M32 internal marker reporter;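 note: transcript level of a background control reporter unit measured by RT-PCR and capillary electrophoresis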
# How it was run: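 Cell-based TRANS-format assay in HepG2: exogenous chimeric GAL4 reporter units transiently expressed, compounds applied 24 h. Reporter mRNA detected by RT-PCR plus capillary electrophoresis; this readout is an internal background marker.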
# [16] = target: Nuclear receptor subfamily 4 group A member 2 (Homo sapiens) (UniProt P43354); experiment: ATG_NURR1_TRANS: Attagene TRANS-FACTORIAL HepG2 Assay for human Nuclear Receptor Related Protein 1 (NURR1) (AID 2282985); details: HepG2 Attagene TRANS reporter, mRNA readout
# Sequence of Nuclear receptor subfamily 4 group A member 2 (Homo sapiens) (P43354 whole entry, looked up, the tested form may be a part): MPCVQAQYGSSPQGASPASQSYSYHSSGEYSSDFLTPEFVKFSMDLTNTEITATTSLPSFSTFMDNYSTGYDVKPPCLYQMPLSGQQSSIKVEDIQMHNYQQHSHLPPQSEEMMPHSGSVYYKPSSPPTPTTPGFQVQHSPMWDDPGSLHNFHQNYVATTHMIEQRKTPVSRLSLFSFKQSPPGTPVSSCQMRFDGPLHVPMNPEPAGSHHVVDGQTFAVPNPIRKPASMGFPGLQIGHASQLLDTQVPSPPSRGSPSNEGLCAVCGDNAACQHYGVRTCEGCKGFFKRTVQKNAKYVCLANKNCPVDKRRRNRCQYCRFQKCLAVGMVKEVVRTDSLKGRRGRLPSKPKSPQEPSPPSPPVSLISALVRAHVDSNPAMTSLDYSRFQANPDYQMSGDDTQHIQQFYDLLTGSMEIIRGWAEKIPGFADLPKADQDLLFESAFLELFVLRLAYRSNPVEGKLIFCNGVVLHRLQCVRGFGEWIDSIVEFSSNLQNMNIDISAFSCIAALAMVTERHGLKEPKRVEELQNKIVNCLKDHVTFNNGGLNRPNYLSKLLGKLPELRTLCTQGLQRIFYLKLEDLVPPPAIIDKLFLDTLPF
# How it was run: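 Measures transcriptional activation by an exogenous NR-Gal4 chimera in transfected HepG2 liver cells. After 24 h, reporter RNA is reverse-transcribed, amplified and resolved by capillary electrophoresis; DMSO defines baseline.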
# [17] = ATG_VDRE_CIS: Attagene CIS-FACTORIAL HepG2 Assay for human Vitamin D Receptor Element (VDRE) (AID 2282968; active = hit-call score of the fitted dose curve at least 0.9, where 1 is the maximum; inactive = score below 0.9); details: HepG2 VDRE cis-reporter transcription, actives raise or lower the signal
# How it was run: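 Measures endogenous factor activity through cis-element-driven reporter transcripts in transiently transfected HepG2. Cells are treated 24 h; reporter mRNA is quantified by RT-PCR and capillary electrophoresis; fitting is bidirectional.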
# [18] = target: Nuclear receptor subfamily 1 group I member 3 (Homo sapiens) (UniProt Q14994); experiment: ATG_CAR_TRANS: Attagene TRANS-FACTORIAL HepG2 Assay for human Constitutive Androstane Receptor (CAR) (AID 2282969); details: HepG2 Attagene TRANS-FACTORIAL CAR reporter;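 note: activators raise reporter mRNA above DMSO so AC50 marks induction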
# Sequence of Nuclear receptor subfamily 1 group I member 3 (Homo sapiens) (Q14994 whole entry, looked up, the tested form may be a part): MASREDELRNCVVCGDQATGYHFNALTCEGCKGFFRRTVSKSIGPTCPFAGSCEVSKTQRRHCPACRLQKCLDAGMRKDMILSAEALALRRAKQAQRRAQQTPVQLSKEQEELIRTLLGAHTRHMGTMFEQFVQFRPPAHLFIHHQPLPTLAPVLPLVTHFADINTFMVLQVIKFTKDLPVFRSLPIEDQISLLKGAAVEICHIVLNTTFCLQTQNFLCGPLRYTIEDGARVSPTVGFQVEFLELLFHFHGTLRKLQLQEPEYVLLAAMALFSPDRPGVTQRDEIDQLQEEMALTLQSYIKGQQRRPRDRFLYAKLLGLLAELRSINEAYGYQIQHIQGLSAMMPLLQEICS
# How it was run: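 Signal is reporter mRNA induction relative to DMSO, measured 24 h after dosing by RT-PCR with fluorescent primer extension and capillary electrophoresis. Human HepG2 liver cells carried transiently transfected chimeric NR-Gal4/GAL4-UAS reporter constructs.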
# [19] = target: Bile acid receptor (Homo sapiens) (UniProt Q96RI1); experiment: ATG_FXR_TRANS: Attagene TRANS-FACTORIAL HepG2 Assay for Farnesoid X Receptor (FXR) (AID 2282979); details: HepG2 Attagene TRANS FXR-GAL4 reporter transcription;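 note: hits raise reporter mRNA above DMSO so AC50 marks FXR activation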
# Sequence of Bile acid receptor (Homo sapiens) (Q96RI1 whole entry, looked up, the tested form may be a part): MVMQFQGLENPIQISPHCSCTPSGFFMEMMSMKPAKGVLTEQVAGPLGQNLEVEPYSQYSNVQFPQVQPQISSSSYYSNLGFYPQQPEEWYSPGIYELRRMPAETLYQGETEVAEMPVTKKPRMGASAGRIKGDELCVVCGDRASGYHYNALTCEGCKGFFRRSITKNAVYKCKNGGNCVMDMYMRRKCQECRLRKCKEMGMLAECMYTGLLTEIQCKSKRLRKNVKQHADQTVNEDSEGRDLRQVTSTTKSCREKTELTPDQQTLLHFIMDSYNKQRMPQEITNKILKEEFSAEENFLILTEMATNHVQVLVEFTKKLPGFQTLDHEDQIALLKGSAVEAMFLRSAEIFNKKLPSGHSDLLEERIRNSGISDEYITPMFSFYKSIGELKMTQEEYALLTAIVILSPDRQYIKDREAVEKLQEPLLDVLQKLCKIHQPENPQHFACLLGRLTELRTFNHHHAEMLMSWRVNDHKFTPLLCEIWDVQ
# How it was run: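 HepG2 cells transiently transfected with reporter constructs in which a chimeric FXR-GAL4 protein drives a GAL4-UAS reporter; 24 h compound exposure. Reporter mRNA measured by RT-PCR, FAM labelling, HpaI digestion and capillary electrophoresis; gain-of-signal versus DMSO.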
# [20] = target: Estrogen receptor (Homo sapiens) (UniProt P03372); experiment: ATG_ERa_TRANS: Attagene TRANS-FACTORIAL HepG2 Assay for human Estrogen Receptor alpha (ERa) (AID 2282970); details: HepG2 Attagene TRANS ERa GAL4 reporter, mRNA
# How it was run: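 One of 30 multiplexed endpoints from a HepG2 TRANS system, this one reports ERa-Gal4-driven reporter mRNA. Transcripts were quantified 24 hours post-dosing by fluorescent RT-PCR and capillary electrophoresis, with activity scored as induction over DMSO.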
smiles,measurement,setting,value
C=CCc1ccc(O)c(OC)c1,AC50,[1],176 µM (active)
same,outcome,[2],inactive
same,outcome,[3],inactive
same,outcome,[4],inactive
same,outcome,[5],inactive
same,outcome,[6],inactive
same,outcome,[7],inactive
NS(=O)(=O)c1cc2c(cc1Cl)NCNS2(=O)=O,outcome,[1],inactive
same,outcome,[2],inactive
same,outcome,[3],inactive
same,outcome,[8],inactive
same,outcome,[4],inactive
same,outcome,[5],inactive
same,outcome,[9],inactive
same,outcome,[6],inactive
same,outcome,[10],inactive
same,outcome,[11],inactive
same,outcome,[12],inactive
same,outcome,[13],inactive
same,outcome,[14],inactive
same,outcome,[15],inactive
same,outcome,[16],inactive
same,outcome,[7],inactive
CCCc1cc(=O)[nH]c(=S)[nH]1,outcome,[1],inactive
same,outcome,[2],inactive
same,outcome,[3],inactive
same,outcome,[4],inactive
same,outcome,[5],inactive
same,outcome,[9],inactive
same,outcome,[13],inactive
same,outcome,[14],inactive
same,outcome,[15],inactive
same,outcome,[16],inactive
same,outcome,[7],inactive
O=[N+]([O-])C(CO)(CO)CO,outcome,[1],inactive
same,outcome,[2],inactive
same,outcome,[17],inactive
same,outcome,[8],inactive
same,outcome,[4],inactive
same,outcome,[5],inactive
same,outcome,[9],inactive
same,outcome,[11],inactive
same,outcome,[15],inactive
same,outcome,[7],inactive
CCCCCCC(=O)OCC,outcome,[1],inactive
same,outcome,[2],inactive
same,outcome,[18],inactive
same,outcome,[4],inactive
same,outcome,[5],inactive
same,outcome,[6],inactive
same,outcome,[13],inactive
same,outcome,[14],inactive
same,outcome,[15],inactive
same,outcome,[16],inactive
same,outcome,[7],inactive
COc1cc(-c2nc(NC(=O)c3cc4cc(C)cc(C)c4n3CC(=O)O)sc2CCC2CCCCC2)c(OC)cc1Cl,AC50,[1],5.17 µM (active)
same,AC50,[2],100 µM (active)
same,AC50,[4],21.7 µM (active)
same,outcome,[5],inactive
same,outcome,[10],inactive
same,outcome,[19],inactive
same,outcome,[11],inactive
same,outcome,[12],inactive
same,outcome,[13],inactive
same,outcome,[14],inactive
same,outcome,[15],inactive
same,outcome,[16],inactive
same,AC50,[7],24.2 µM (active)
CC1(C)CC(N=C=O)CC(C)(CN=C=O)C1 (stereo not given),outcome,[1],inactive
same,outcome,[2],inactive
same,outcome,[17],inactive
same,outcome,[4],inactive
same,outcome,[19],inactive
same,outcome,[12],inactive
same,outcome,[14],inactive
same,outcome,[15],inactive
same,outcome,[16],inactive
same,outcome,[7],inactive
O=c1c(O)c(-c2ccc(O)c(O)c2)oc2cc(O)cc(O)c12,outcome,[1],inactive
same,outcome,[2],inactive
same,outcome,[18],inactive
same,outcome,[4],inactive
same,outcome,[5],inactive
same,outcome,[11],inactive
same,outcome,[12],inactive
same,outcome,[15],inactive
same,outcome,[16],inactive
same,outcome,[7],inactive
C[Si]1(C)O[Si](C)(C)O[Si](C)(C)O[Si](C)(C)O1,outcome,[1],inactive
same,outcome,[2],inactive
same,outcome,[18],inactive
same,AC50,[20],38.8 µM (active)
same,outcome,[4],inactive
same,outcome,[5],inactive
same,outcome,[19],inactive
same,outcome,[15],inactive
same,outcome,[16],inactive
NCC1(Cc2noc(=O)[nH]2)CCCCC1,outcome,[1],inactive
same,outcome,[2],inactive
same,outcome,[18],inactive
same,outcome,[4],inactive
same,outcome,[9],inactive
same,outcome,[11],inactive
same,outcome,[14],inactive
same,outcome,[16],inactive
O=C(O)CCCCC(=O)O,outcome,[1],inactive
same,outcome,[2],inactive
same,outcome,[4],inactive
same,outcome,[5],inactive
same,outcome,[10],inactive
same,outcome,[19],inactive
same,outcome,[12],inactive
same,outcome,[13],inactive
same,outcome,[15],inactive
same,outcome,[16],inactive

# Source: PubChem BioAssay (EPA / NIEHS)
